Source: PubChem BioAssay AID1159580 (chemical genetic matrix, 2015)
Values joined by “and” are separate entries in the source; they are usually repeats but may differ in a detail not shown here. Equal values may be shown once. In all, about 5,500 compounds went through this assay and about 2,000 (36%) were called active. About 18% were inconclusive and are not listed. Rule as the data show it: active = normalized growth mostly below about 0.91 (no sharp cut-off); inconclusive = no clear call, values can overlap the other calls; inactive = mostly above about 0.92. Some of the results follow.

Assay: chemical genetic growth profiling, strain panel (AID 1159580);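 also: tested at 20 µM; growth read once vehicle control cultures reached saturation at 30 °C; 1 = growth at the plate median or of vehicle wells; lower values mean less growth of the strain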
Settings: S. cerevisiae deletion strains, growth OD

Measured: normalized growth

CCOC(=O)c1ccc(N)cc1
inactive: locus YAL021C, strain ccr4, active compounds read low 1.03 | locus YAL026C, strain drs2, active compounds read low 1 | locus YAL030W, strain snc1, active compounds read low 1.01 | locus YBL061C, strain skt5, active compounds read low 0.999 | locus YBR009C, strain hhf1, active compounds read low 0.98 | locus YBR021W, strain FUR4, active compounds read low 0.998 | locus YBR023C, strain chs3, active compounds read low 1.03 | locus YBR171W, strain sec66, active compounds read low 1.03 | locus YBR229C, strain ROT2, active compounds read low 0.999 | locus YBR231C, strain swc5, active compounds read low 1 | locus YBR279W, strain paf1, active compounds read low 1 | locus YCL011C, strain gbp2, active compounds read low 0.987 | locus YCL016C, strain dcc1, active compounds read low 1.01 | locus YCL029C, strain bik1, active compounds read low 0.993 | locus YCL061C, strain MRC1, active compounds read low 1.01 | locus YCL069W, strain vba3, active compounds read low 0.993 | locus YCR088W, strain abp1, active compounds read low 1.01 | locus YDL005C, strain med2, active compounds read low 1.01 | locus YDL035C, strain GPR1, active compounds read low 1.01 | locus YDL040C, strain nat1, active compounds read low 1.01 | locus YDL074C, strain BRE1, active compounds read low 0.994 | locus YDL101C, strain DUN1, active compounds read low 0.993 | locus YDL185W, strain tfp1, active compounds read low 0.994 | locus YDL192W, strain arf1, active compounds read low 1.01 | locus YDR001C, strain nth1, active compounds read low 0.999 | locus YDR069C, strain doa4, active compounds read low 1.04 | locus YDR101C, strain arx1, active compounds read low 1.01 | locus YDR137W, strain rgp1, active compounds read low 1.01 | locus YDR150W, strain NUM1, active compounds read low 0.993 | locus YDR159W, strain sac3, active compounds read low 1 | locus YDR162C, strain NBP2, active compounds read low 0.999 | locus YDR195W, strain ref2 1.09 | locus YDR297W, strain sur2, active compounds read low 1.01 | locus YDR318W, strain mcm21, active compounds read low 0.994 | locus YDR334W, strain swr1, active compounds read low 1.02 | locus YDR335W, strain msn5, active compounds read low 1.02 | locus YDR388W, active compounds read low 0.989 | locus YDR392W, strain spt3, active compounds read low 0.941 | locus YDR502C, strain sam2, active compounds read low 0.987 | locus YEL003W, strain gim4, active compounds read low 1.02 | locus YEL037C, strain rad23, active compounds read low 1.01 | locus YEL061C, strain CIN8 (second series), active compounds read low 1.04 | locus YEL061C, strain CIN8, active compounds read low 1.01 | locus YER015W, strain faa2, active compounds read low 1.01 | locus YER016W, strain bim1, active compounds read low 0.972 | locus YER110C, active compounds read low 0.995 | locus YER111C, strain swi4, active compounds read low 1 | locus YER155C, strain BEM2 (second series), active compounds read low 0.952 | locus YER155C, strain BEM2, active compounds read low 1.01 | locus YER167W, strain BCK2, active compounds read low 1 | locus YFR010W, strain ubp6, active compounds read low 1.02 | locus YGL078C, strain dbp3, active compounds read low 0.996 | locus YGL086W, strain mad1, active compounds read low 0.993 | locus YGL167C, strain pmr1, active compounds read low 1.03 | locus YGL173C, strain kem1, active compounds read low 0.998 | locus YGL227W, strain vid30, active compounds read low 1.02 | locus YGL240W, strain doc1, active compounds read low 0.996 | locus YGL248W, strain PDE1, active compounds read low 0.997 | locus YGL253W, strain hxk2, active compounds read low 1.01 | locus YGR135W, strain pre9, active compounds read low 0.99 | locus YGR252W, strain gcn5, active compounds read low 0.959 | locus YHR013C, strain ard1, active compounds read low 1.04 | locus YHR027C, strain rpn1, active compounds read low 1.01 | locus YHR030C, strain SLT2, active compounds read low 1.01 and 1.02 | locus YHR079C, strain IRE1 (second series), active compounds read low 0.994 | locus YHR079C, strain IRE1, active compounds read low 0.993 | locus YHR094C, strain hxt1, active compounds read low 0.984 | locus YHR129C, strain ARP1, active compounds read low 1 | locus YHR142W, strain chs7, active compounds read low 0.963 | locus YHR200W, strain rpn10, active compounds read low 0.989 | locus YIL066C, strain RNR3, active compounds read low 1.02 | locus YIL073C, strain SPO22, active compounds read low 0.943 | locus YIL125W, strain kgd1, active compounds read low 0.991 | locus YIR030C, strain dcg1, active compounds read low 0.997 | locus YJL092W, strain hpr5, active compounds read low 1.02 | locus YJL095W, strain BCK1 (second series), active compounds read low 1.01 | locus YJL095W, strain BCK1, active compounds read low 0.995 and 0.999 | locus YJL115W, strain asf1, active compounds read low 1.02 | locus YJL129C, strain trk1, active compounds read low 1.04 | locus YJL134W, strain LCB3, active compounds read low 1 | locus YJL154C, strain vps35, active compounds read low 1.01 | locus YJL164C, strain tpk1, active compounds read low 0.982 | locus YJL166W, strain qcr8, active compounds read low 1.01 | locus YJL168C, strain set2, active compounds read low 0.992 | locus YJL187C, strain SWE1 (second series), active compounds read low 0.985 | locus YJR043C, strain POL32, active compounds read low 1.02 | locus YJR066W, strain TOR1, active compounds read low 0.966 | locus YKL009W, strain mrt4, active compounds read low 0.976 | locus YKL068W, active compounds read low 0.993 | locus YKL085W, strain MDH1 (second series), active compounds read low 0.996 | locus YKL085W, strain MDH1, active compounds read low 0.996 | locus YKL160W, strain elf1, active compounds read low 1.02 | locus YKL190W, strain CNB1, active compounds read low 0.988 | locus YKR001C, strain vps1, active compounds read low 0.987 | locus YKR091W, strain srl3, active compounds read low 1.01 | locus YLL001W, strain dnm1, active compounds read low 1.01 | locus YLL026W, active compounds read low 1.02 | locus YLL041C, strain sdh2, active compounds read low 1.02 | locus YLR027C, strain aat2, active compounds read low 1 | locus YLR039C, strain RIC1, active compounds read low 1.01 | locus YLR058C, strain SHM2, active compounds read low 0.999 | locus YLR102C, strain apc9, active compounds read low 0.989 | locus YLR113W, strain HOG1, active compounds read low 0.979 | locus YLR221C, strain rsa3, active compounds read low 1.01 | locus YLR258W, strain gsy2, active compounds read low 0.998 | locus YLR262C, strain YPT6 (second series), active compounds read low 1.03 | locus YLR262C, strain YPT6, active compounds read low 0.988 | locus YLR268W, strain sec22, active compounds read low 0.991 | locus YLR320W, strain mms22, active compounds read low 0.978 | locus YLR330W, strain CHS5, active compounds read low 1.01 | locus YLR342W, strain FKS1 (second series), active compounds read low 1.03 | locus YLR342W, strain FKS1, active compounds read low 1 | locus YLR357W, strain rsc2, active compounds read low 1.05 | locus YLR370C, strain arc18, active compounds read low 1.01 | locus YLR371W, strain rom2, active compounds read low 0.994 | locus YLR384C, strain iki3, active compounds read low 1.02 | locus YLR418C, strain cdc73, active compounds read low 0.988 | locus YML016C, strain PPZ1, active compounds read low 1 | locus YML032C, strain rad52, active compounds read low 0.995 | locus YML120C, strain ndi1, active compounds read low 1.02 | locus YML124C, strain tub3, active compounds read low 0.992 | locus YMR058W, strain fet3, active compounds read low 1.03 | locus YMR078C, strain ctf18, active compounds read low 0.998 | locus YMR125W, strain sto1, active compounds read low 1.01 | locus YMR129W, active compounds read low 1.01 | locus YMR205C, strain PFK2, active compounds read low 1.01 | locus YMR223W, strain ubp8, active compounds read low 0.997 | locus YMR231W, strain pep5, active compounds read low 1.01 | locus YMR263W, strain SAP30, active compounds read low 1 | locus YMR307W, strain GAS1, active compounds read low 1.09 | locus YNL067W, strain RPL9B, active compounds read low 0.975 | locus YNL071W, strain lat1, active compounds read low 0.983 | locus YNL183C, strain NPR1, active compounds read low 0.949 | locus YNL209W, strain ssb2, active compounds read low 0.993 | locus YNL233W, strain BNI4, active compounds read low 1.01 | locus YNL248C, strain rpa49, active compounds read low 1 | locus YNL250W, strain rad50, active compounds read low 0.983 | locus YNL271C, strain bni1, active compounds read low 0.993 | locus YNL298W, strain CLA4, active compounds read low 1.01 | locus YNL307C, strain MCK1, active compounds read low 0.986 | locus YNL322C, strain KRE1 (second series), active compounds read low 1.01 | locus YNR049C, strain mso1, active compounds read low 1.02 | locus YNR052C, strain pop2, active compounds read low 0.987 | locus YOL006C, strain TOP1, active compounds read low 1.03 | locus YOL012C, strain htz1 0.986 | locus YOL147C, strain pex11, active compounds read low 0.993 | locus YOR001W, strain rrp6, active compounds read low 1.02 | locus YOR061W, strain CKA2, active compounds read low 0.996 | locus YOR069W, strain VPS5, active compounds read low 0.998 | locus YOR070C, strain gyp1, active compounds read low 0.989 | locus YOR080W, strain dia2, active compounds read low 1.03 | locus YOR083W, strain WHI5, active compounds read low 1.01 | locus YOR106W, strain vam3, active compounds read low 1.02 | locus YOR136W, strain idh2, active compounds read low 0.98 | locus YOR144C, strain elg1, active compounds read low 0.997 | locus YOR184W, strain ser1, active compounds read low 0.991 | locus YOR231W, strain MKK1, active compounds read low 0.989 | locus YOR265W, strain rbl2, active compounds read low 1.01 | locus YOR270C, strain vph1, active compounds read low 0.973 | locus YOR290C, strain snf2, active compounds read low 0.988 | locus YOR316C, strain cot1, active compounds read low 0.989 | locus YPL051W, strain arl3, active compounds read low 1.02 | locus YPL055C, strain LGE1, active compounds read low 1 | locus YPL078C, strain atp4, active compounds read low 1.03 | locus YPL106C, strain sse1, active compounds read low 0.946 | locus YPL240C, strain hsp82, active compounds read low 1.02 | locus YPL241C, strain CIN2, active compounds read low 1 | locus YPL256C, strain CLN2, active compounds read low 0.983 | locus YPR119W, strain clb2, active compounds read low 0.99 | locus YPR141C, strain kar3, active compounds read low 0.999 | locus YPR163C, strain tif3, active compounds read low 1 | locus YPR167C, strain met16, active compounds read low 0.996 | strain wtn01, active compounds read low 0.997
